Bioassay records deposited in PubChem by ICCB-Longwood Screening Facility, Harvard Medical School.
Mtb MbtI inh: MbtI salicylate synthase inhibitors, primary screen, biochemical, fluorescence intensity; P9WFX0; purified MbtI enzyme, fluorescence intensity read-out; inhibition, % (concentration not given with the values); hit rate 0.89% among 100,000; in the data active means inhibition mostly above about 56%, no sharp cut-off; inactive means mostly below about 77%
AID504770: growth inhibition of E. coli YBA685, primary screen, V. cholerae RctB inhibitors | E. coli YBA685 rctB-dependent plasmid, OD600 growth, 3 h; hits give low values | z-score (no concentration beside the values) | hit rate 0.27% among 130,000; in the data active means z-score below about -2, passing the limit was not always enough
Polio RdRp inh: poliovirus RdRp elongation inhibitors, primary screen, biochemical, fluorescence polarization, total intensity; hit rate 0.66% among 150,000; poliovirus polymerase elongation; hits give low values; % elongation, % (compound at 16.7 µg/mL); in the data active means % elongation below about 90%
Target sequence (P03300 1749-2209 limits assumed): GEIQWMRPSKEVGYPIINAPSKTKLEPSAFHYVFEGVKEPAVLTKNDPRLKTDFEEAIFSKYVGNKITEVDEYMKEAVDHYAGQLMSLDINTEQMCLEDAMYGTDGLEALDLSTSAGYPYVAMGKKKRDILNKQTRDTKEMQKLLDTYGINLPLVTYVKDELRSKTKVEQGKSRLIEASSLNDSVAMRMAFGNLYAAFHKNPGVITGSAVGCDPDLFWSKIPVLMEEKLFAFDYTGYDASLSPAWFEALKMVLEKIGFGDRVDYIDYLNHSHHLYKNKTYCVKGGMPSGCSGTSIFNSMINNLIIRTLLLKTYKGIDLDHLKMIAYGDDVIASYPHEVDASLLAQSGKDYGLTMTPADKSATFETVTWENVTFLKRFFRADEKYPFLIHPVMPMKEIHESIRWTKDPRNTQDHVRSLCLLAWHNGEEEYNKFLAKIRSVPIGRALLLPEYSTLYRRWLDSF
MenB inh: M. tuberculosis MenB inhibitors, primary screen, biochemical, absorbance. 1,4-dihydroxy-2-naphthoyl-CoA synthase (Mycobacterium tuberculosis (strain ATCC 25618 / …. MenB enzyme assay, absorbance read-out. inhibition, % (no concentration beside the values). hit rate 0.43% among 100,000; in the data active means inhibition above about 21%, passing the limit was not always enough
Active calls of the source: *; i = inactive; . = no result shown; ! = not confirmed by another sample. Hits are enriched below; roughly 1.4% of the tested compounds scored in any of these assays.

SMILES	Mtb MbtI inh	AID504770	Polio RdRp inh	MenB inh
c1ccc(-c2nnc3sc(-c4ccc5c(c4)OCO5)nn23)cc1	77.4	0.8	100.0	-28.8
Clc1ccc(Cn2nnc3ccccc32)cc1Cl	-1.1	1.35	104.0	-66.0
Cc1cc(C)c(C#N)c(=O)[nH]1	99.1	0.95	111.0	-19.0
COc1ccc(C(=O)n2c(=S)nc3cc(C)ccn32)cc1	.	1.95	79.0*	-16.0
O=C(OCc1ccccn1)c1ccc(COc2ccccc2Cl)o1	-0.1	-1.1	102.0	-33.5
CCOCCCNc1n[nH]c(=S)s1	93.3	-0.55	88.0*	-2.1
O=C1CSc2ccccc2N1Cc1n[nH]c(=S)n1Cc1ccccc1	56.3*	-0.4	99.0	-29.9
COc1cc(OC)cc(C(=O)N2CCC(C(=O)NCCc3ccccc3)CC2)c1	2.5	2	102.0	47.9*
Cc1ccc(C(=O)CC(NCCN2CCOCC2)C(=O)O)cc1 (centres undefined)	.	-0.2	103.0	32.9*
CCS(=O)c1ccccc1C(=O)NCc1ccc(C)cc1 (centres undefined)	99.9*	-0.75	100.0	-28.5
CC(C)(C)c1cc(O)c(O)c(Br)c1	101.3*	0.1	98.0	23.1
CNc1sc(C(=O)c2cccs2)c(N)c1-c1nc2ccccc2s1	97.0*	1.65	110.0	-42.6
O=C(Nc1ccc2oc(-c3cccnc3)nc2c1)c1ccc(-c2ccc(Cl)cc2)o1	.	.	106.0	.
Cc1cc(C)n(/N=C2/C(=O)Nc3ccc(Br)cc32)c(=O)c1C#N	-17.8	-0.25	100.0	-28.2
CCOc1ccc(NC(=O)C2CCN(c3nc4ccccc4[nH]3)CC2)cc1	.	.	109.0	.
Cc1nc2cccnc2n1CCNC(=O)Nc1cccc2ccccc12	39.0	0.9	101.0	27.3*
O=C(CSc1nnc2ccc3ccccc3n12)c1ccc(F)cc1	.	.	111.0	.
Cn1cc(Br)c(N2C(=O)C=CC2=O)n1	94.7*	-4.15*	100.0	-12.3
CN(C)C(=S)c1nc2ccccc2s1	45.5	-0.9	99.0	-50.3
CCOC(=O)c1c(NC(=O)c2cc(-c3ccc(OC)c(OC)c3)on2)sc(C)c1C	.	.	103.0	.
N#Cc1ccc(-c2ccccc2)[nH]c1=O	i	-0.9	100.0	-21.8
O=C(Cn1ncc2c3ccccc3n(Cc3cccc(Cl)c3)c2c1=O)NCCC1=CCCCC1	.	.	150.0	.
NC(=S)c1ccccn1	10.0	-1.05	20.0*	-30.3
CCOc1ccc(Br)cc1C=Nc1ccc2c(c1)OCO2	-13.3	-0.75	105.0	-39.7
COc1ccc(/C=c2\sc3ncnn3c2=O)cc1	-9.8	-0.3	89.0*	-27.0
SMILES	Mtb MbtI inh	AID504770	Polio RdRp inh	MenB inh
CCOC(=O)c1ccc(-n2c(N)c(C(=O)N3CCCC3)sc2=S)cc1	93.5*	-1.15	99.0	-25.4
Cc1cc(C)nc(Sc2ccc3nnnn3n2)n1	-12.5	-0.3	99.0	8.9
COc1ccc(C2C(C(=O)N3CCN(c4ccccn4)CC3)CCC(=O)N2c2cc(OC)c(OC)c(OC)c2)cc1 (centres undefined)	116.0	2.05	101.0	-36.1
Cc1ccc(CC(=S)N2CCOCC2)cc1	68.6*	-0.25	96.0	1.6
CSc1sc(C(=O)Sc2ccccc2)cc1S(=O)(=O)C(C)C	-7.0	-0.65	82.0*	-7.6
COc1cccc(C2CC(=O)N3CN(C4CCCCC4)CSC3=C2C#N)c1 (centres undefined)	.	.	77.0*	.
Cc1ccc2nc(=S)nc(-c3ccccc3)n2c1	.	0.55	99.0	-9.9
c1ccc2c(c1)COC1(CCCCC1)N2	0.6	1.15	102.0	38.1*
CO[C@@H]1[C@H](OC(N)=O)C(O)[C@H](Oc2ccc3c(O)c(NC(=O)c4ccc(O)c(CC=C(C)C)c4)c(=O)oc3c2C)OC1(C)C (some centres undefined)	-3.9	.	101.0*	-7.3
Cc1ccc(/C=C2\CC/C(=C\c3ccc(C)o3)C2=O)o1	99.0*	-0.7	84.0	-74.4
Nc1nc(-c2cccs2)c(C(=O)C(F)(F)F)s1	63.0*	-0.4	100.0	-5.9
CCOC(=O)c1cc(-c2ccccc2)n(CCC(=O)Nc2ccc(OC)c(Cl)c2)c1C	.	.	100.0	.
CC(=O)c1ccc(N2CCN(C(=O)Nc3cn(CC(C)C)c(=O)c4ccccc34)CC2)cc1	.	.	76.0*	.
O=C1CC2CCC(CN1)N2CC(=O)Nc1ccc(F)cc1 (centres undefined)	-9.4	1.3	101.0	-26.0
Cc1ccc(SCC(=O)NCCN2C(=O)CSC2=O)c(C)c1	-16.9	-0.1	101.0	-6.7
CCn1cc(C(=O)O)c(=O)c2cc(F)c(N3CCN(C(C)=O)CC3)cc21	107.2	-3.05*	109.0	-10.5
O=C(NC1(O)C(=O)c2ccccc2C1=O)c1cnn(-c2ccccc2)c1C(F)(F)F	-11.4	-1.35	48.0*	-1.9
CCc1ccc(-n2c(=O)c3cccnc3n2CC(=O)Nc2cc(F)ccc2F)cc1	.	.	115.0	.
COCc1nnc(NC(=O)Cc2ccccc2)s1	.	-0.5	100.0	-4.8
COc1ccc(CCNC(C)C(=O)NC2(C#N)CCCCC2)cc1OC (centres undefined)	6.5	1.1	94.0	14.9
Cc1sc2ncnc(N(C)C3CCCCC3)c2c1C	2.3	-0.5	101.0	-22.0
Cc1cc(C)c2ccc(=O)cc-2o1	-32.5	-0.6	97.0	-62.4
NC1=NC(=O)C(C(=O)NC2(C(F)(F)F)Oc3cc(Cl)c(Cl)cc3O2)S1 (centres undefined)	92.2*	0.25	105.0	0.3
CC1CCC2(CC1)NC(=O)N(NC(=S)NCc1ccc3c(c1)OCO3)C2=O (centres undefined)	66.8*	2.2	103.0	-28.9
O=C1C(O)=C(O)C(=O)C(O)=C1O	-36.5	0.3	97.0*!	-4.8
SMILES	Mtb MbtI inh	AID504770	Polio RdRp inh	MenB inh
O=C1CC(NC(=O)c2ccc(Cl)cc2)C(=O)N1 (centres undefined)	78.8*	-0.1	102.0	.
COc1cc(Nc2cnn(-c3nc4ccccc4s3)c(=O)c2Cl)cc(OC)c1	-4.1	-0.65	104.0	-13.4
NNC(=O)CSc1c(-c2cccs2)[nH]c2ccccc12	-18.9	0.1	99.0	37.7*
CCCOc1ccc(CNC(=O)Cn2c(=O)oc3ccccc32)cc1	.	.	111.0	.
COc1ccc(CNC(=O)CCc2c(C)nc3cc(-c4ccc(OC)cc4OC)nn3c2C)cc1	.	.	107.0	.
CCOC(=O)c1cc(C#N)c(SC)nc1-c1ccccc1	64.7	-0.1	101.0	-6.9
O=C(N1CCOCC1)N1CCN(c2ccccc2)CC1	2.2	-0.2	99.0	36.3*
NC(=S)c1sccc1CS(=O)c1ccc(Cl)cc1 (centres undefined)	58.6*	-0.7	107.0	1.6
COC(=O)c1ccc(-c2ccco2)n1Cc1nc(-c2cccc(Cl)c2)oc1C	29.6	1.2	102.0	3.7
CC(CCc1ccccc1)NC(=O)COc1cc(=O)n(C)c2ccccc12 (centres undefined)	32.8	2	102.0	-9.9
CC(=O)Nc1cccc(SSc2cccc(NC(C)=O)c2)c1	97.1*	-0.1	99.0	10.1
COc1ccc(-c2coc3c2c(C)cc2oc(=O)c(CC(=O)O)c(C)c23)cc1	.	.	110.0	.
COc1ccc(C(=O)Nc2ccc3c(c2)nc2n3CCN(Cc3ccccc3)C2)cc1	80.8	1.6	103.0	15.3
O=C(NCCc1ccccc1)C1CCN(Cc2cc3ccccc3n2Cc2cccc(Cl)c2)CC1	.	.	106.0	.
CCc1ccc(S(=O)(=O)c2nnn3c2nc(NCc2ccccc2)c2cc(Cl)ccc23)cc1	.	.	104.0	.
